Shown is part of a subset that was picked to be rich in hits.
CHX counter – counter-screen hit for Shiga toxin inhibitors, cycloheximide. cell reporter, cycloheximide protein synthesis inhibition counterscreen. max response, %. actives 12% (n = 300,000). AID 2314; in the data active = max response mostly above about 13%, no sharp cut-off; inactive = mostly below about 14%; also: read at 38.3 µM for the half of the compounds with a filed dose; 0% is about no effect
RE007 growth inh – less growth of the S. pombe RE007 Vpr strain; actives 0.21% (n = 360,000); S. pombe RE007 Vpr strain, BacTiter-Glo ATP luminescence, 24 h; Potency, µM (highest dose often 92.2 µM), for inactives: top-dose activity change, negative = less growth, actives largely listed as inhibitors; active = well fitted falling curve with a large enough effect; also: potency is read from the fitted curve at half-maximal effect; % is scaled to controls: 0 for no effect and ±100 for the full control effect; nearly all actives have a fitted effect of over 50% in size
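Fission yeast RE007 carrying one integrated HIV-1 vpr copy, seeded at OD 0.01 in PMG+AL medium with 23 nL pinned compound. Grown 24 h at 30 degrees; viability read by BacTiter-Glo luminescence after 5 min.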
LmPK inhibitor – inhibitors of Leishmania mexicana pyruvate kinase | purified LmPK, Kinase-Glo ATP luminescence, 1 h | Potency, µM (highest dose often 57.5 µM), inactives show top-dose activity change, negative = inhibition, hits mostly inhibitors | actives 0.37% (n = 290,000); also: potency is read from the fitted curve at half-maximal effect; % is scaled to controls: 0 for no effect and ±100 for the full control effect
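In 50 mM imidazole pH 7.2 with 7 mM MgCl2, LmPK (0.1 nM) turned over PEP (0.5 mM) and ADP (0.1 mM) for 1 h at room temperature. Luciferase read-out of ATP.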
Shiga toxin inh – blocks Shiga toxin action in Vero cells. actives 9.2% (n = 290,000). AID 2315. Vero cells, Shiga toxin protein synthesis inhibition reporter. inhibition, % at 38.7 µM; in the data active = inhibition mostly above about 28%, no sharp cut-off; inactive = mostly below about 43%; also: 0% is about no effect
Giardia FBPA inh – inhibitors of Giardia lamblia fructose-1,6-bisphosphate aldolase; A8B2U2; purified Giardia FBPA; actives 0.71% (n = 290,000); Potency, µM (series often up to 59.6 µM), without a hit: at the highest dose activity, negative = inhibition, hits mostly inhibitors; also: potency is read from the fitted curve at half-maximal effect; % is scaled to controls: 0 for no effect and ±100 for the full control effect; nearly all actives have a fitted effect of over 55% in size
Target sequence (A8B2U2 whole entry, looked up): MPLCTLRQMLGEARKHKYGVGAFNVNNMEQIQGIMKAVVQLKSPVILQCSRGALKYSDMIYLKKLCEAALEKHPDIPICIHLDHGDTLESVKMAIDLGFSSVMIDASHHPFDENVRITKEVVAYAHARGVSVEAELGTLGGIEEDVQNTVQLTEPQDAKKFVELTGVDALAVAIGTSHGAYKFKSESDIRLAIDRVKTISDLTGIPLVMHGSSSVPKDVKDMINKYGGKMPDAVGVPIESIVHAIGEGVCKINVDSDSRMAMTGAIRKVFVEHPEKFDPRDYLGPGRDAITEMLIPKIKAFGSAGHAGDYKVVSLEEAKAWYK
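Giardia FBPA (40 nM reagent) was preincubated 10 min at RT with compound (up to 57.5 uM final), then substrate plus GAPDH/TPI/NAD/arsenate coupling system with diaphorase/resazurin was added; resorufin fluorescence (525/598 nm) was read after 20 min.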
Tb PYK inh – inhibitors of Trypanosoma brucei pyruvate kinase; actives 0.12% (n = 410,000); AID 624173; Potency, µM (titrated, usually from 76.8 µM), for inactives: at the highest dose activity, negative = inhibition, actives largely listed as inhibitors; TbPYK enzyme, Kinase-Glo Plus ATP luminescence, 45 min; also: potency is read from the fitted curve at half-maximal effect; % is scaled to controls: 0 for no effect and ±100 for the full control effect; nearly all actives have a fitted effect of over 50% in size
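Glycolytic pyruvate kinase of T. brucei was incubated with substrate, test compound and 130 uM ADP for 45 minutes at room temperature. Luminescent Kinase-Glo Plus signal was measured after 10 minutes.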
Active calls of the source: *; [ ] = another dose, or the depositor's remark. Unless noted, calls follow the shape of the dose curve; as a rule, active = well fitted curve in the direction sought with a large enough effect; inconclusive = small, poorly fitted or top-dose-only effect, or another doubt; inactive = no such curve, though single readings can be large; an effect the other way counts as inactive or inconclusive.

How did O=C1CC(/C=C/c2ccccn2)=Nc2ccccc2N1 do in these assays?
CHX counter: 21.5*; RE007 growth inh: -4.1%; LmPK inhibitor: 0.2%; Shiga toxin inh: 56.9*; Giardia FBPA inh: -29.8%; Tb PYK inh: -9.6%

Results for CNC(=S)Nc1ccc(-c2nc3ccc(C)cc3s2)cc1 ?
CHX counter: 30.1*; RE007 growth inh: 3.0%; LmPK inhibitor: 0.5%; Shiga toxin inh: 95.1*; Giardia FBPA inh: -5.5%; Tb PYK inh: -4.1%

What do the screens show for `Cc1sc2c(c1C)C(=O)NC(c1cccc(O)c1)N2` (centres undefined)?
CHX counter: 26.9*; LmPK inhibitor: 1.8%; Shiga toxin inh: 35.4; Giardia FBPA inh: -12.1%

How did CCc1cc(-c2oncc2-c2ccc(OC)cc2)c(O)cc1OC do in these assays?
CHX counter: -6.7; Shiga toxin inh: -2.8; Giardia FBPA inh: -23.1%

Results for COC(=O)c1c(C)n(Cc2ccc3c(c2)OCO3)c2ccc(O)cc12 ?
CHX counter: 16.3*; RE007 growth inh: 18.3%; LmPK inhibitor: -3.7%; Shiga toxin inh: 10.7; Giardia FBPA inh: -2.1%; Tb PYK inh: -11.3%

How did COc1ccc(-c2nc3c4ccccc4n(CC(=O)N4CCN(c5ccc(F)cc5)CC4)c(=O)n3n2)cc1 do in these assays?
Tb PYK inh: 0.8%

How did COc1ccccc1OCc1nc(-c2ccc([N+](=O)[O-])cc2)no1 do in these assays?
CHX counter: 24.5*; RE007 growth inh: -6.3%; LmPK inhibitor: -9.1%; Shiga toxin inh: 39.2*; Giardia FBPA inh: -0.6%; Tb PYK inh: -9.2%

Results for Cc1cc(NCc2ccccc2)n2ncc(-c3ccccc3)c2n1 ?
CHX counter: 67.4*; RE007 growth inh: 2.8%; LmPK inhibitor: -6.8%; Shiga toxin inh: 93.0*; Giardia FBPA inh: 2.1%; Tb PYK inh: 3.2%

What do the screens show for `Cc1ccc(OCC(=O)Nc2nnc(SCc3cc(=O)c4ccccc4[nH]3)s2)cc1`?
Tb PYK inh: 28.2µM*

How did CCCc1nn2c(=O)cc(COC(=O)C3CCCCC3)nc2s1 do in these assays?
Tb PYK inh: -2.8%

What do the screens show for `O=C(O)c1cccc(NS(=O)(=O)c2ccc3c(c2)C(=O)c2ccccc2C3=O)c1`?
CHX counter: 15.8*; RE007 growth inh: -22.3%; LmPK inhibitor: 3.4%; Shiga toxin inh: 19.6; Giardia FBPA inh: 3.3%; Tb PYK inh: 0.8%

How did CC1CCN(C(=O)Cn2cc(SCc3cccc(F)c3)c3ccccc32)CC1 do in these assays?
Tb PYK inh: -7.5%

Results for CC(C)(C)C(=O)O/N=C(\N)COc1cccc(Cl)c1 ?
CHX counter: 44.0*; RE007 growth inh: 0.0%; LmPK inhibitor: -1.7%; Shiga toxin inh: 99.4*; Giardia FBPA inh: -0.3%; Tb PYK inh: -15.4%

What do the screens show for `CC(=O)c1cccc(-n2c(CCC(=O)O)ccc2-c2ccc(C)cc2)c1`?
CHX counter: 2.6; RE007 growth inh: -8.6%; LmPK inhibitor: -0.4%; Shiga toxin inh: 18.2; Giardia FBPA inh: 9.2%; Tb PYK inh: -12.2%

What do the screens show for `Cn1c(SCc2cccc([N+](=O)[O-])c2)nc2ccccc2c1=O`?
RE007 growth inh: 37.6%; Tb PYK inh: 4.7%

What do the screens show for `CCC(C)N(C(=O)COC(=O)CNC(=O)c1sc2ccccc2c1Cl)C1CCS(=O)(=O)C1` (centres undefined)?
CHX counter: 45.6*; RE007 growth inh: -11.8%; LmPK inhibitor: 0.3%; Shiga toxin inh: 70.1; Giardia FBPA inh: -0.9%; Tb PYK inh: 3.0%

What do the screens show for `N#Cc1c(-c2cccs2)nc(SCc2ccc(Cl)cc2)[nH]c1=O`?
CHX counter: 1.4; RE007 growth inh: 13.4%; LmPK inhibitor: 12.9%; Shiga toxin inh: -5.7; Giardia FBPA inh: 28.4%; Tb PYK inh: 1.9%

How did CCOc1ccc(OCC(=O)OC(C)C(=O)Nc2ccc(Cl)cn2)cc1 (centres undefined) do in these assays?
RE007 growth inh: 3.4%; Tb PYK inh: -11.9%

Results for N/C(=N\OC(=O)c1ccco1)c1ccc(Br)cc1 ?
CHX counter: 38.7*; RE007 growth inh: inconclusive; LmPK inhibitor: -21.9%; Shiga toxin inh: 95.0*; Giardia FBPA inh: 4.7%; Tb PYK inh: 4.2%

How did CCOC(=O)c1cccc(-n2nnc3c(sc4nc(C)c(Br)c(C)c43)c2=O)c1 do in these assays?
Tb PYK inh: 1.9%

How did Cc1ccc(-c2c(CN3CCN(c4cccc(C)c4C)CC3)csc2C)cc1 do in these assays?
Tb PYK inh: -10.3%

What do the screens show for `CC1(C)Oc2ccc(C(=O)Nc3ccccc3F)cc2N(CC(=O)N2CCOCC2)C1=O`?
CHX counter: 12.4*; RE007 growth inh: 1.0%; LmPK inhibitor: 0.3%; Shiga toxin inh: 48.3; Giardia FBPA inh: 8.8%; Tb PYK inh: 0.0%

What do the screens show for `COC(=O)c1cccc(NS(=O)(=O)c2cccs2)c1C`?
CHX counter: 13.5; RE007 growth inh: 2.9%; LmPK inhibitor: 5.6%; Shiga toxin inh: 36.8; Giardia FBPA inh: 0.9%; Tb PYK inh: 2.6%

How did COc1ccc(/C=C2\SC(N)=NC2=O)cc1 do in these assays?
CHX counter: 12.1; RE007 growth inh: -4.8%; LmPK inhibitor: -5.2%; Shiga toxin inh: 13.2; Giardia FBPA inh: -3.9%; Tb PYK inh: 8.7%

How did CCS(=O)(=O)N1CC(=O)N(c2cccc(Cl)c2C)C(C)(C(=O)NC2CCCCC2)C1 (centres undefined) do in these assays?
Tb PYK inh: 3.3%[15.4 µM]

What do the screens show for `CCn1c(=O)n(CC)c2cc(N3CCCCC3)c(NC(=O)Nc3ccccc3C(F)(F)F)cc21`?
Tb PYK inh: 1.2%

Results for N#Cc1ccc(C(=O)Nc2nc3ccccc3[nH]2)cc1 ?
CHX counter: 34.8*; RE007 growth inh: 4.2%; LmPK inhibitor: -1.9%; Shiga toxin inh: 58.9*; Giardia FBPA inh: 27.3%; Tb PYK inh: -2.1%

What do the screens show for `CCN1CCSc2ccc(C(=O)NC(C)c3ccccc3)cc21` (centres undefined)?
Tb PYK inh: 0.7%

What do the screens show for `O=C(NCc1ccccc1)c1ccc2c(c1)N(Cc1ccccc1F)C(=O)c1ccccc1S2=O` (centres undefined)?
Tb PYK inh: 3.4%

How did CC/C(=N\NC(=O)c1ccccc1O)c1c(O)n(C2CCCCC2)c(=O)[nH]c1=O do in these assays?
CHX counter: 23.4*; RE007 growth inh: -10.1%; LmPK inhibitor: 11.1%; Shiga toxin inh: 51.6*; Tb PYK inh: -3.2%

Bioassay records deposited in PubChem by National Center for Advancing Translational Sciences (NCATS).
